Assay outcomes from PubChem BioAssay.
Compounds with a hit are over-represented: about 3% of the library has one in this group of screens.
FBPA coupling cs: inhibits coupling enzyme system, counter-screen for aldolase hits. coupling enzyme system counterscreen, AmpLite Red fluorescence. activity change, negative = inhibition, % at 58.2 µM, hits read low. 290,000 tested, 0.67% active; in the data active = activity change below about -30%
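Compounds tested against the coupling enzymes alone at 57.5 uM final; readout was AmpLite Red fluorescence (525/598 nm) after 20 min at RT.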
Tau fluor counter: counter-screen for tau fibril formation inhibitors; tau K18 P301L Alexa594 fluorescence, heparin fibrillization; Potency, µM (series often up to 57.7 µM), inactives show top-dose activity change, negative = decrease; 280,000 tested, 0.93% active; AID 1463; note: potency is the fitted concentration of half-maximal effect; nearly all actives have a fitted effect of over 55% in size
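Human tau K18 P301L (15 uM unlabeled, 0.24 uM Alexa 594-labeled) in 100 mM sodium acetate pH 7 with 20 uM heparin, 6 hr at 37 C. ThT 30 uM added, 1 hr ambient; Alexa 594 FP and total fluorescence read at 555/632 nm.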
JMJD2E inh: inhibitors of human JMJD2E histone demethylase; 230,000 tested, 1.6% active; AID 2147; JMJD2E catalytic domain, FDH-coupled NADH fluorescence (FDH is formaldehyde dehydrogenase); Potency, µM (series often up to 57.1 µM), without a hit: top-dose activity change, negative = inhibition, hits mostly inhibitors; active = well fitted inhibition curve with a large enough effect, not every such curve was filed as active; inconclusive = small, poorly fitted or top-dose-only effect, or another doubt; inactive = no such curve, though single readings can be large or run the other way;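 note: potency is the fitted concentration of half-maximal effect; 0% = wells with enzyme and -100% = buffer wells without enzyme; nearly all actives have a fitted effect of over 50% in size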
Target sequence (B2RXH2 1-337 limits assumed): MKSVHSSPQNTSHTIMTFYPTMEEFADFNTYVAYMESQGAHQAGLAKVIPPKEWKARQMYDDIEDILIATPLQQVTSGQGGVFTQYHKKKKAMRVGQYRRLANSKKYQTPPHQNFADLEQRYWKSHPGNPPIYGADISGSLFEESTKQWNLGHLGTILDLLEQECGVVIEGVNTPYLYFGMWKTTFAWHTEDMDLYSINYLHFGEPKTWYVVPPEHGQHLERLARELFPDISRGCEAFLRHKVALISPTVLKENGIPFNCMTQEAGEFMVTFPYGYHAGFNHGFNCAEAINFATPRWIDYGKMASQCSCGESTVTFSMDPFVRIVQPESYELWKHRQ
Tau fibril FP: inhibitors of human tau fibril formation; Potency, µM (doses to about 57.7 µM), inactives show at the highest dose activity, negative = inhibition, usual class: inhibitors; P10636; K18 P301L tau heparin fibrillization, Alexa594 FP, 6 h; 280,000 tested, 0.39% active; note: potency is the fitted concentration of half-maximal effect; nearly all actives have a fitted effect of over 55% in size
Target sequence (P10636 561-689 P618L limits assumed): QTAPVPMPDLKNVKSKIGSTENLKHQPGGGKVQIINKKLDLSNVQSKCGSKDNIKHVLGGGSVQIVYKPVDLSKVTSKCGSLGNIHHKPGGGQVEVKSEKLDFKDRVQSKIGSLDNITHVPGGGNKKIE
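Read-out: fluorescence polarization of Alexa 594-labeled tau (0.24 uM), 555 nm excitation, 632 nm emission. Mixtures held 15 uM unlabeled K18 P301L, compound and 20 uM heparin, pH 7 acetate buffer, incubated 6 hr at 37 C.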
Tau fibril ThT: tau fibrillization inhibition (ThT binding) | P10636 | recombinant tau K18 P301L (four-repeat tau fragment), heparin-induced fibrillization, ThT fluorescence | Potency, µM (doses to about 57.4 µM), for inactives: at the highest dose activity, negative = inhibition, most hits filed as inhibitors | 270,000 tested, 2.1% active | AID 1460; note: potency is the fitted concentration of half-maximal effect; nearly all actives have a fitted effect of over 55% in size
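Heparin-induced fibrillization of the P301L-mutant K18 repeat-domain fragment of human tau was followed by ThT binding in quantitative high-throughput format.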
Numbers without * were called inactive; ? = inconclusive; · = no result shown; ! = repeats disagree; [ ] = another dose, or the depositor's remark. Unless noted, calls come from the whole dose curve; as a rule, active = well fitted curve in the direction sought with a large enough effect; inconclusive = small, poorly fitted or top-dose-only effect, or another doubt; inactive = no such curve, though single readings can be large; an effect the other way counts as inactive or inconclusive. Unless noted, % is set by controls: 0 for no effect and ±100 for the full control effect.

SMILES | FBPA coupling cs | Tau fluor counter | JMJD2E inh | Tau fibril FP | Tau fibril ThT
Cc1[nH]c2ccc3ncccc3c2c1C | -39* | 12% | 2% | 0% | 11%
Cc1ccc(NC(=O)Cn2c(=O)nc(-c3ccccc3F)c3cc(Cl)ccc32)c(Br)c1 | · | -17% | · | -6% | ?
CN1CCN(c2ncc3nc(CCc4ccccc4)c(=O)n(C4CC4)c3n2)CC1 | 1 | · | · | · | ·
CN1/C(=C\C(=O)Nc2ccc(Cl)cc2)C(C)(C)c2ccccc21 | -3 | 13µM*[quencher] | -13% | 10% | ?
Oc1ccc2ccccc2c1N=Nc1ccccn1 | 2 | ? | ? | 4% | 5µM*
COc1ccc(CNC(=O)Cn2ccc3cc(S(=O)(=O)N4CCCCC4)ccc32)cc1OC | · | -17% | · | 10% | 7%
C=CCS/C(N)=N\N=C\c1c(O)ccc2ccccc12 | -7 | 11µM*[quencher] | ? | 9% | ?
Cc1cc(S(=O)(=O)Nc2ccc(-c3ccc(N4CCCCCC4)nn3)cc2)c(C)cc1Cl | · | -17% | · | -8% | -12%
CN1C(=O)c2ccccc2Sc2ccc(NC(=O)N3CCN(c4ccc(F)cc4)CC3)cc21 | · | -15% | · | 3% | -20%
CCN(Cc1ccccc1)C(=O)Cn1c(=O)n(-c2ccc(C)c(C)c2)c(=O)c2c(C)c(C)sc21 | · | -6% | · | -5% | -4%
Cc1cccc(NC(=O)Cn2c(=O)n(CCC(=O)N3CCc4ccccc4C3)c(=O)c3ccccc32)c1 | · | -27% | · | -21% | 13%
O=C1ON=C(c2ccccc2)/C1=C/c1ccc(-c2ccccc2[N+](=O)[O-])o1 | -7 | -26% | ? | 7% | ?
CC[C@H](C)[C@H](NC(=O)[C@H](CCC(=O)O)NC(=O)[C@H](CO)NC(=O)[C@@H](NC(=O)[C@@H](N)CO)C(C)C)C(=O)N[C@@H](CCC(N)=O)C(=O)N[C@@H](CC(C)C)C(=O)N[C@@H](CCSC)C(=O)N[C@@H](Cc1cnc[nH]1)C(=O)N[C@@H](CC(N)=O)C(=O)N[C@@H](CC(C)C)C(=O)NCC(=O)N[C@@H](CCCCN)C(=O)N[C@@H](Cc1cnc[nH]1)C(=O)N[C@@H](CC(C)C)C(=O)N[C@@H](CC(N)=O)C(=O)N[C@@H](CO)C(=O)N[C@@H](CCSC)C(=O)N[C@@H](CCC(=O)O)C(=O)N[C@@H](CCCNC(=N)N)C(=O)N[C@H](C(=O)N[C@@H](CCC(=O)O)C(=O)N[C@@H](Cc1c[nH]c2ccccc12)C(=O)N[C@@H](CC(C)C)C(=O)N[C@@H](CCCNC(=N)N)C(=O)N[C@@H](CCCCN)C(=O)N[C@@H](CCCCN)C(=O)N[C@@H](CC(C)C)C(=O)N[C@@H](CCC(N)=O)C(=O)N[C@@H](CC(=O)O)C(=O)N[C@H](C(=O)N[C@@H](Cc1cnc[nH]1)C(=O)N[C@@H](CC(N)=O)C(=O)N[C@@H](Cc1ccccc1)C(=O)N[C@H](C(=O)N[C@@H](C)C(=O)N[C@@H](CC(C)C)C(=O)NCC(=O)O)C(C)C)C(C)C)C(C)C | -3 | · | · | · | ·
COc1cc(/C=C2/SC(=S)N(Cc3ccccc3)C2=O)cc(Cl)c1O | 13 | · | · | · | ·
Cc1cc(C)c(S(=O)(=O)Nc2cc(SCC(=O)O)c(O)c3ccccc23)cc1C | -53* | ? | 28µM* | 25µM* | 13µM*
COc1ccc(S(=O)(=O)c2c(SC)nn(CC(=O)Nc3ccc(C)c(Cl)c3)c2N)cc1 | · | ? | · | 25µM* | 7%
COCCCNC(=O)CSc1nc(-c2ccc(OC)cc2)[nH]c1-c1ccc(OC)cc1 | · | ? | · | 11% | ?
CC1=NN(c2ccccc2)C(=O)/C1=C/C=C/c1ccccc1 | 0 | ? | -3% | ? | 16µM*
CCOc1ccc(NC(=O)c2ccc3c(c2)CCN3S(=O)(=O)c2ccc(Cl)cc2)cc1 | · | ? | · | -15% | -7%
Cc1ccc(NC(=O)CCNS(=O)(=O)c2ccc3c(c2)CCN3C(=O)C2CC2)c(Cl)c1 | · | -4% | · | 8% | -8%
CCCCOc1ccc(CSCCNC(=S)Nc2ccccc2)cc1 | 0 | ? | -6% | ? | -3%
CCOC(=O)c1c(NC(=O)c2nc(S(C)(=O)=O)ncc2Cl)sc(C(C)=O)c1C | · | ? | · | ? | 22µM*
NC(=O)N/N=C/c1ccc(-c2ccc([N+](=O)[O-])cc2)o1 | 3 | ? | -7% | 2% | ·
CN1CCc2c(sc(/N=C/c3cccs3)c2C(N)=O)C1 | 1 | -12% | ? | ? | 14µM*
COc1cc(C(=O)Nc2ccc(-c3cc(C(F)(F)F)nn3-c3ccccc3)cc2)cc(OC)c1OC | · | ? | · | ? | -2%
SMILES | FBPA coupling cs | Tau fluor counter | JMJD2E inh | Tau fibril FP | Tau fibril ThT
CCCN(C(=O)c1cc2c(=O)oc3ccccc3c2s1)c1ccccc1C | · | -25% | · | -5% | -8%
C=CCn1c(NC(=O)c2ccccc2Cl)c(C#N)c2nc3ccccc3nc21 | -52* | -25% | ? | ? | ?
CCOP(=O)(OCC)C(C)(C)NC(=O)c1cc([N+](=O)[O-])cc([N+](=O)[O-])c1 | 4 | -7% | -4% | -1% | -13%
Cc1cccc(C2c3[nH]c4ccccc4c3CCN2C(=O)c2ocnc2C)n1 (configuration not stated) | 1 | 9%[2.34 µM] | 22µM* | -6%[2.34 µM] | -3%
COc1ccc(/C=C/c2nc(N)nc(-c3ccccc3O)n2)cc1OC | 2 | ? | -19% | 20µM* | ?
NCCNCCNCCN | 9 | -9% | 99% | -4% | -14%
O=c1c(-c2cc(F)cc(F)c2)nc2cnc(N3CCNCC3)nc2n1Cc1ccc(F)cc1 | 0 | · | · | · | ·
COc1ccc(CCn2c(N)c(C(=O)NCc3ccco3)c3nc4ccccc4nc32)cc1OC | -20 | ? | ? | 32µM* | 18µM*
COc1ccccc1NC(=S)Nc1cccc2cnccc12 | -19 | -12% | ? | ? | ?
N#CC(c1ccccc1O)N1N=C(c2ccccc2)CC1c1ccccc1 (configuration not stated) | -10 | ? | 32µM* | 4% | ?
Cc1nc2ccc(Cl)cc2nc(C)/c1=N\O | -33* | -19% | ? | -2% | ?
CCOC(=O)c1ccc(NC(=O)Nc2ccc(OC)c(OC)c2)cc1 | 1 | 13µM*[quencher] | 12% | ? | ?
Cc1ccc(NC(=O)CSc2n[nH]c(-c3ccc(F)cc3)n2)cc1F | · | ? | · | ? | 2%
CCc1cc[n+](-c2nc([O-])sc2C=O)cc1 | -38* | -28% | -9% | ? | ?
CC(C)C(=O)N1CCN(c2ccc(NC(=O)c3ccc([N+](=O)[O-])o3)cc2)CC1 | -6 | ? | ? | -6% | 5µM*
CC(C)C[C@H](NC(=O)[C@H](CCCCN)NC(=O)CNC(=O)[C@H](CC(C)C)NC(=O)[C@@H](N)C(C)C)C(=O)N[C@@H](CO)C(=O)N[C@@H](CCC(N)=O)C(=O)N[C@@H](CCC(=O)O)C(=O)N[C@@H](CC(C)C)C(=O)N[C@@H](Cc1cnc[nH]1)C(=O)N[C@@H](CCCCN)C(=O)N[C@@H](CC(C)C)C(=O)N[C@@H](CCC(N)=O)C(=O)N[C@H](C(=O)N[C@@H](Cc1ccc(O)cc1)C(=O)N1CCC[C@H]1C(=O)N[C@@H](CCCNC(=N)N)C(=O)N[C@H](C(=O)N[C@@H](CC(N)=O)C(=O)N[C@H](C(=O)NCC(=O)N[C@@H](CO)C(=O)NCC(=O)N[C@H](C(=O)N1CCC[C@H]1C(N)=O)[C@@H](C)O)[C@@H](C)O)[C@@H](C)O)[C@@H](C)O | -1 | · | · | · | ·
O=C(O)c1ccc2cccc(O)c2n1 | -16 | 0% | 72% | -1% | -6%
CCOc1ccc(NC(=O)c2c(NCc3cccs3)sc3c2CCCCC3)cc1 | · | ? | · | -4% | ?
CCc1nnc(NS(=O)(=O)c2ccc(NS(=O)(=O)c3ccc(NC(C)=O)cc3)cc2)s1 | 11 | -3% | -2% | 0% | -1%
CCSC1=N/C(=C\c2ccc(-c3ccccc3[N+](=O)[O-])o2)C(=O)S1 | 3 | ? | ? | ? | 5µM*
N#CC1=C2SCN(c3ccccc3)CN2C(=O)CC1c1cccs1 (configuration not stated) | -17 | -19% | 16µM* | ? | 25µM*
CN(C)S(=O)(=O)Oc1cccc(C(=O)Nc2ccc(Cl)c(Cl)c2)c1 | -3 | ? | -2% | 20µM* | 1%
CCOC(=O)c1sc(N)c(C(N)=O)c1C | -33* | -5% | -13% | -3% | -9%
